From PubChem BioAssay (NCATS) come the findings set out here.

Values joined by “and” are separate entries in the source; they are usually repeats but may differ in a detail not shown here. Identical values can stand only once. Results filed as inconclusive are left out. Where a call stands in place of a potency, no number is given. Active and inactive are the calls of the source. The call rests on the fitted dose curve; in most records, active means well fitted inhibition curve with a large enough effect; inconclusive means small, poorly fitted or top-dose-only effect; inactive means flat fitted curve, though single readings scatter.
Potency means the concentration at half of the fitted maximal effect.

The test system of this experiment is Zika virus NS2B-NS3 protease. As to the kind of experiment: Primary screen GU AMC qHTS for Zika virus inhibitors (AID 1347154). Further: nearly all actives have a fitted effect of over 70% in size. The settings on record: Zika NS2B-NS3 unlinked protease, AMC fluorogenic substrate; series mostly up to 54.1 µM. From the text: Avindra Nath, Ph.D., National Institute of Neurological Disorders and Stroke (NINDS), Bethesda, MD
Radhakrishnan Padmanabhan, Ph.D., Georgetown University (GU), Washington D.C.
Zika Virus causes congenital defects, including microcephaly and is associated with Guillain-Barre syndrome, eningoencephalitis and myelitis in infected adult. […] Using a target-based approach, we hope to establish a screening paradigm to uncover novel, cell-active NS2B-NS3 protease (Zika Virus) specific inhibitors from NCATS' collection of small molecules using qHTS.
Early Translation Branch (ETB)
National Center for Advancing Translational Sciences (NCATS), Rockville, MD
National Institute of Health (NIH), Bethesda, Maryland
Padmanabhan lab provided the NS2B hydrophilic domain and NS3 protease domain in a noncovalent complex used for the unlinked assay. Control compound aprotinin is obtained from Thermo Scientific (#78432; Waltham, Massachusetts). NS2B-NS3 AMC substrate (Bz-Nle-Lys-Arg-Arg-AMC; Nle-KRR-AMC) purchased from Bachem (#I-1995; Torrance, CA). Ac-VKTGKR-AMC purchased from Genscript or Bachem, Ac-FAAGKR-AMC purchased from Genscript, Ac-GLVKRR-AMC purchased from Genscript, Ac-LKKR-AMC purchased from Genscript.
GU AMC unlinked NS2B-NS3 protease qHTS protocol
Briefly, 3 microL of Zika virus unlinked NS2B-NS3 protease (25 nM for linked final concentration), in assay buffer (10 mM Tris-HCl pH 8.0 with 0.01% Tween 20) was dispensed into a 1,536-well solid-bottom black plate (Greiner Bio One, Monroe, NC). […] Plates were then read immediately on a ViewLux High-throughput CCD imager (PerkinElmer, Waltham, MA) equipped with standard UV fluorescence optics (340(30) nm excitation, 450(20) nm emission) then incubated (room temperature, protected from light) for 15 minutes (~20% conversion). The change in fluorescence intensity over the 15-minute reaction period was normalized against no-inhibitor and no-enzyme controls and the resulting percent inhibition data were fitted to a 4-parameter Hill equation. Aprotinin was used as the intraplate control.
For `CCCCCCCCCCCCCCC[C@H](O)[C@@H](N)CO`, the Potency result was “inactive”.

`CC(=O)Nc1ccc(OCC(O)CNC(C)C)cc1` (stereo not given): the Potency entry was “inactive”.

In the case of `O=C(c1ccc(F)cc1)C1CCN(CCn2c(=S)[nH]c3ccccc3c2=O)CC1`, the Potency result is “inactive”.

Turning to `CN1CCN(C2=Nc3cc(F)ccc3Cc3ccccc32)CC1`, the Potency entry was “inactive”.

Take `C[N+]12CCC(CC1)C(OC(=O)C(O)(c1ccccc1)c1ccccc1)C2` (stereo not given): the Potency result was “inactive”.

Turning to `NC1CCN(c2nc3c(cc2F)c(=O)c(C(=O)O)cn3-c2ccc(F)cc2F)C1` (stereo not given), the Potency result was “inactive”.

`CCNC(=O)/C=C/c1cccc(Br)c1`: the Potency result was “inactive”.

Turning to `COc1cc(O)c(C(=O)c2ccccc2)cc1S(=O)(=O)O`, the Potency result is “inactive”.

For `C[C@]12CCC(=O)C=C1C=C[C@@H]1[C@@H]2CC[C@@]2(C)[C@H]1CC[C@@]21CCC(=O)O1`, the Potency result was “inactive”.

Regarding `CCCCCCCCCCCCCCCC(=O)O`, the Potency result was “inactive”.

As for `COc1ccc(C(=O)c2ccccc2O)c(O)c1`, the Potency entry was “inactive”.

Take `C=C1c2cccc(O)c2C(O)=C2C(=O)[C@]3(O)C(O)=C(C(N)=O)C(=O)[C@@H](N(C)C)[C@@H]3[C@@H](O)[C@H]12`: the Potency is 3.98 µM (active) and 2.99 µM (active).

As for `Cc1cc(CC(=O)O)c(C)n1-c1ccc(Cl)cc1`, the Potency entry was “inactive”.

On to `NS(=O)(=O)Cc1noc2ccccc12`, for which the Potency entry is “inactive”.

In the case of `Cc1ccc(O)c([C@H](CCN(C(C)C)C(C)C)c2ccccc2)c1`, the Potency entry is “inactive”.

Take `Cc1ncc(CO)c(C=O)c1O`: the Potency is 14.4 µM (active).

As for `OCc1ccccn1`, the Potency entry was “inactive”.

Turning to `C=C[C@@]1(C)CC(=O)[C@]2(O)[C@@]3(C)[C@@H](O)CCC(C)(C)[C@@H]3[C@H](O)[C@H](OC(C)=O)[C@@]2(C)O1`, the Potency entry was “inactive”.

For `Cc1ccccc1OCC(O)CO` (stereo not given), the Potency entry was “inactive”.

As to `COC(=O)C(c1ccccc1Cl)N1CCc2sccc2C1` (stereo not given), the Potency result was “inactive”.

As for `COc1ccc(-c2cc(C(F)F)nn2-c2ccc(S(N)(=O)=O)cc2)cc1F`, the Potency entry was “inactive”.

On to `OCCOCCN1CCN(C2=Nc3ccccc3Sc3ccccc32)CC1`, for which the Potency entry was “inactive”.

Turning to `CC(=O)OC[C@H]1O[C@@H](n2ncc(=O)[nH]c2=O)[C@H](OC(C)=O)[C@@H]1OC(C)=O`, the Potency result was “inactive”.

`CC(C)Cn1cnc2c1c(=O)n(C)c(=O)n2C`: the Potency result is “inactive”.

For the compound `CCc1ccc(C(=O)C(C)CN2CCCCC2)cc1` (stereo not given), the Potency result is “inactive”.

Regarding `Oc1ccccc1C=NCc1ccccc1`, the Potency result is “inactive”.

As to `c1ccc(CC2=NCCN2)cc1`, the Potency entry is “inactive”.

In the case of `COc1cc(C(=S)N2CCOCC2)ccc1O`, the Potency result was “inactive”.

`CCCCCCCCNC(C)C(O)c1ccc(SC(C)C)cc1` (stereo not given): the Potency result was “inactive”.

Take `Nc1nc(-c2ccccc2)c(Br)c(=O)[nH]1`: the Potency entry was “inactive”.

On to `CN(C)CCC[C@@]1(c2ccc(F)cc2)OCc2cc(C#N)ccc21`, for which the Potency result is “inactive”.

On to `COc1ccc(C(=O)c2ccccc2)c(O)c1`, for which the Potency result is “inactive”.

For the compound `CCC(C(=O)OCCOCCN(CC)CC)c1ccccc1` (stereo not given), the Potency result is “inactive”.

`COc1cc(C(=O)NCc2ccc(OCCN(C)C)cc2)cc(OC)c1OC`: the Potency entry is “inactive”.

With `CCC(Cc1c(I)cc(I)c(N)c1I)C(=O)O` (stereo not given), the Potency entry was “inactive”.

In the case of `O=C(O)CCNC(=O)c1ccccc1`, the Potency entry is “inactive”.

`CO[C@]12C[C@@H](COC(=O)c3cncc(Br)c3)CN(C)[C@@H]1Cc1cn(C)c3cccc2c13`: the Potency result is “inactive”.

Regarding `CC(CNC1CCCCC1)OC(=O)c1ccccc1` (stereo not given), the Potency entry was “inactive”.

As for `NS(=O)(=O)c1ccc(Cl)c(S(N)(=O)=O)c1`, the Potency entry was “inactive”.

With `Cl/C(=C\n1cncn1)c1ccc(Cl)cc1Cl`, the Potency result was “inactive”.
